# Results published in ChEMBL document CHEMBL1961873, “Compounds: GSK PKIS; Assays: Nanosyn kinase panel” (2012).
# Columns and labels:
# [1] = target: T1, Inhibitor of nuclear factor kappa-B kinase subunit epsilon (Homo sapiens) (UniProt Q14164); settings: at 1 µM;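 also: reported values are averaged percent inhibition figures against human IKKε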
# T1 sequence (whole entry): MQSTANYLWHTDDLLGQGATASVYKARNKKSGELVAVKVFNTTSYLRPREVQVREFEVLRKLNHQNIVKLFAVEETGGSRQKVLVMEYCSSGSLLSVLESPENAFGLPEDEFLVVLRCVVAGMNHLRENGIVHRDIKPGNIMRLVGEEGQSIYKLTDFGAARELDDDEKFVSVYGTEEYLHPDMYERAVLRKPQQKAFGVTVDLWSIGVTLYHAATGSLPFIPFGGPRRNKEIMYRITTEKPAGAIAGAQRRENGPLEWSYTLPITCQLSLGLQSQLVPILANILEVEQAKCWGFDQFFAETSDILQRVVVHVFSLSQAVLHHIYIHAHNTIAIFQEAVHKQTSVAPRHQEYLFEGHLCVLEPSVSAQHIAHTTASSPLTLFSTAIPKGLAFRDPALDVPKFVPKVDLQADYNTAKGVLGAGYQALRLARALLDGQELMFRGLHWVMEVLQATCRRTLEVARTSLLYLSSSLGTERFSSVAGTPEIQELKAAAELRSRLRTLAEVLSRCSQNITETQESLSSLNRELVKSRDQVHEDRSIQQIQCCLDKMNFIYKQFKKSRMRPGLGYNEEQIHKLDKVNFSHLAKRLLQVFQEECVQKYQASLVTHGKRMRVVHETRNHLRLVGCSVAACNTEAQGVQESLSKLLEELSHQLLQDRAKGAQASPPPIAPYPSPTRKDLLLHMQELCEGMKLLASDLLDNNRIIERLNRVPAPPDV
# [2] = target: T2, Serine/threonine-protein kinase Nek1 (Homo sapiens) (UniProt Q96PY6); settings: at 0.1 µM
# T2 sequence (whole entry): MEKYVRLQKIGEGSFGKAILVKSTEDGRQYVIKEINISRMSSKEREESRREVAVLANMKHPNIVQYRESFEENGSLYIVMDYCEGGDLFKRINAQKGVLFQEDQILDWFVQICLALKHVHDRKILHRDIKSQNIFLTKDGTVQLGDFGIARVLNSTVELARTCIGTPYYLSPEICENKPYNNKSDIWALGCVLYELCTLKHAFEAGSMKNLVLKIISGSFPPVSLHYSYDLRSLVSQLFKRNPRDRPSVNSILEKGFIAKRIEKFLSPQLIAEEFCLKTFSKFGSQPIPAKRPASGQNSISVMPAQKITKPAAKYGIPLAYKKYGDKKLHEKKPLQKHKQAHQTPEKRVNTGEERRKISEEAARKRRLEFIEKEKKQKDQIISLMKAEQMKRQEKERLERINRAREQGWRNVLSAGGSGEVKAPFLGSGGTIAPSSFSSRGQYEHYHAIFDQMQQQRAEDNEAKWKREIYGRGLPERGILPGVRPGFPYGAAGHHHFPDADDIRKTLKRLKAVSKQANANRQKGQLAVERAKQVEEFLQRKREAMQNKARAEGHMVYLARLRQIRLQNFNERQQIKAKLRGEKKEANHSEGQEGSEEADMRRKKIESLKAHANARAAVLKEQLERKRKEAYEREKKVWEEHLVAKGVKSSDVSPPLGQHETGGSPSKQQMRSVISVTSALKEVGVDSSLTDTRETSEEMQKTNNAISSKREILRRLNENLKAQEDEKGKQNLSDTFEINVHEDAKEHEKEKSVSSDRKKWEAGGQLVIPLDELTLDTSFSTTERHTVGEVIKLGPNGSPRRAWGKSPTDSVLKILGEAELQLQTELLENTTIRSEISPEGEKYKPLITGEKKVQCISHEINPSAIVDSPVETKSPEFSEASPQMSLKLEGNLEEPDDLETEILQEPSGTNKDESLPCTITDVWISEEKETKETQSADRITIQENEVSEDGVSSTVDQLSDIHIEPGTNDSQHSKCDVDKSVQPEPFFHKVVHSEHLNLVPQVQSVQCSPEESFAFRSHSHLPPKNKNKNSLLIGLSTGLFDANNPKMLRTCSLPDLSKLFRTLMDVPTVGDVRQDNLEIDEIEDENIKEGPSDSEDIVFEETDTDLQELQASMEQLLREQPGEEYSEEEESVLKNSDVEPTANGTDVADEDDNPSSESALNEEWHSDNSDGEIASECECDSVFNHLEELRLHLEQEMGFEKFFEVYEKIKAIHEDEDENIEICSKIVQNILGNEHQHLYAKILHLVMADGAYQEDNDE
# [3] = target: T2, Serine/threonine-protein kinase Nek1 (Homo sapiens); settings: at 1 µM
# [4] = target: T3, Serine/threonine-protein kinase Nek2 (Homo sapiens) (UniProt P51955); settings: at 0.1 µM
# T3 sequence (whole entry): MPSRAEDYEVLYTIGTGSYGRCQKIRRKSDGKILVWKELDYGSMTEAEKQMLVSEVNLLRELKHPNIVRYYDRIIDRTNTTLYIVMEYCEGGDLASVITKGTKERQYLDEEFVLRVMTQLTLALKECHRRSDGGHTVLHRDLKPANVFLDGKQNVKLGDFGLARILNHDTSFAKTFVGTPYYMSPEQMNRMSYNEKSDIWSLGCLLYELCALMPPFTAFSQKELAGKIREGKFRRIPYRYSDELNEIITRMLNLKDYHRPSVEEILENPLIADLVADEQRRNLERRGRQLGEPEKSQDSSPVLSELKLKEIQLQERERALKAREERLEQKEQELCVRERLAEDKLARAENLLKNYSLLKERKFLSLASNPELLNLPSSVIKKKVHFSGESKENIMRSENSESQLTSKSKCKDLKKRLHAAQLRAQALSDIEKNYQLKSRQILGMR
# [5] = target: T3, Serine/threonine-protein kinase Nek2 (Homo sapiens); settings: at 1 µM
# [6] = target: Serine/threonine-protein kinase Nek6 (Homo sapiens) (UniProt Q9HC98); settings: at 0.1 µM
# [7] = target: Serine/threonine-protein kinase Nek6 (Homo sapiens) (UniProt Q9HC98); settings: at 1 µM
# [8] = target: Serine/threonine-protein kinase Nek7 (Homo sapiens) (UniProt Q8TDX7); settings: at 0.1 µM
# [9] = target: Serine/threonine-protein kinase Nek7 (Homo sapiens) (UniProt Q8TDX7); settings: at 1 µM
# [10] = target: T4, Serine/threonine-protein kinase Nek9 (Homo sapiens) (UniProt Q8TD19); settings: at 0.1 µM
# T4 sequence (whole entry): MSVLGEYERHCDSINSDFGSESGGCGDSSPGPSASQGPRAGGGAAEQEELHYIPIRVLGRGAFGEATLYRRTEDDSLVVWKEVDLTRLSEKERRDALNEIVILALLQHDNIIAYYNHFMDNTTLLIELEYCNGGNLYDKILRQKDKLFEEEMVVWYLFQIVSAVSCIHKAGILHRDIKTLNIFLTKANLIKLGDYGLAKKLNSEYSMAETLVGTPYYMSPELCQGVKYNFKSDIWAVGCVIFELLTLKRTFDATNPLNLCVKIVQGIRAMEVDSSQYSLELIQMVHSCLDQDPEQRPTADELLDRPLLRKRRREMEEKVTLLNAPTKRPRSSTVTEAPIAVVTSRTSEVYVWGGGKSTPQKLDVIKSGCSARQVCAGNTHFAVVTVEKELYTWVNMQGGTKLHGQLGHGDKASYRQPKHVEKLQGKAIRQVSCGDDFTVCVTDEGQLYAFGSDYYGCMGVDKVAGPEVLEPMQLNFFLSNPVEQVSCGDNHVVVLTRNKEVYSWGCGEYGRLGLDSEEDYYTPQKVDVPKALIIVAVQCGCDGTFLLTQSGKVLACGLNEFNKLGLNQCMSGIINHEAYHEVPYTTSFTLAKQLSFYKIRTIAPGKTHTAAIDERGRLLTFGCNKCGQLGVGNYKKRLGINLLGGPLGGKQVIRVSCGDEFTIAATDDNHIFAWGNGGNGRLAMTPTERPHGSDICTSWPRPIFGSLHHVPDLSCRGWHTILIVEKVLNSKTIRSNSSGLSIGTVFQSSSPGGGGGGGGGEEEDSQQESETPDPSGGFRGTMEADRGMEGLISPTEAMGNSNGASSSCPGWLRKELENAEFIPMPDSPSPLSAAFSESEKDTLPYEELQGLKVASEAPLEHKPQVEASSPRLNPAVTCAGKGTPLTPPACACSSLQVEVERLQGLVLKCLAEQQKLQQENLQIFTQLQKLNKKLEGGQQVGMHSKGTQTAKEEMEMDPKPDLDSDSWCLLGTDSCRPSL
# [11] = target: T4, Serine/threonine-protein kinase Nek9 (Homo sapiens); settings: at 1 µM
# [12] = target: Serine/threonine-protein kinase PLK1 (Homo sapiens) (UniProt P53350); settings: at 0.1 µM
# [13] = target: Serine/threonine-protein kinase PLK1 (Homo sapiens) (UniProt P53350); settings: at 1 µM
# [14] = target: T5, Dual specificity protein kinase TTK (Homo sapiens) (UniProt P33981); settings: at 0.1 µM
# T5 sequence (whole entry): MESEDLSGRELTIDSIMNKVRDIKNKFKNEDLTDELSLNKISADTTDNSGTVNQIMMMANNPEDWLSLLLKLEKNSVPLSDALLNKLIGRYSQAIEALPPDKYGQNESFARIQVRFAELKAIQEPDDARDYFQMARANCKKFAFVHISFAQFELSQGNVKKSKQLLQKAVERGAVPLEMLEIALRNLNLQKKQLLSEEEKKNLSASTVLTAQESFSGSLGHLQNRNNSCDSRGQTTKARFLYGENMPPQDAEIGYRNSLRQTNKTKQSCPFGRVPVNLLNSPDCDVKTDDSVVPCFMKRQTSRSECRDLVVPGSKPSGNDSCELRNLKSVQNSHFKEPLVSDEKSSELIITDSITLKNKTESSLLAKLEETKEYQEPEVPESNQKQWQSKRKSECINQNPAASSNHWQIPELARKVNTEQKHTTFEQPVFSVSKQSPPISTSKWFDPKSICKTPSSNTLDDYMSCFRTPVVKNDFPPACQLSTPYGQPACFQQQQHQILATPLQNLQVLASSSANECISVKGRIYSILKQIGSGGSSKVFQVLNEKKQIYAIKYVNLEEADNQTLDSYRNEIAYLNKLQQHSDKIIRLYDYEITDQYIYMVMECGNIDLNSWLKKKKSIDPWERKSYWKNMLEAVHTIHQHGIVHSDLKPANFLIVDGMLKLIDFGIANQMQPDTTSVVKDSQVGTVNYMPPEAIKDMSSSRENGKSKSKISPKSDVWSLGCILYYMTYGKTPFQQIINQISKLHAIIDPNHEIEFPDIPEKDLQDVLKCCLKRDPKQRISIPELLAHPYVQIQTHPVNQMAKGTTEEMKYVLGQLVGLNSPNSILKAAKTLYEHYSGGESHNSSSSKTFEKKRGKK
# [15] = test system: T6, Receptor-type tyrosine-protein kinase FLT3 (Homo sapiens), P36888 [D835Y]; settings: at 1 µM
# T6 sequence (whole entry): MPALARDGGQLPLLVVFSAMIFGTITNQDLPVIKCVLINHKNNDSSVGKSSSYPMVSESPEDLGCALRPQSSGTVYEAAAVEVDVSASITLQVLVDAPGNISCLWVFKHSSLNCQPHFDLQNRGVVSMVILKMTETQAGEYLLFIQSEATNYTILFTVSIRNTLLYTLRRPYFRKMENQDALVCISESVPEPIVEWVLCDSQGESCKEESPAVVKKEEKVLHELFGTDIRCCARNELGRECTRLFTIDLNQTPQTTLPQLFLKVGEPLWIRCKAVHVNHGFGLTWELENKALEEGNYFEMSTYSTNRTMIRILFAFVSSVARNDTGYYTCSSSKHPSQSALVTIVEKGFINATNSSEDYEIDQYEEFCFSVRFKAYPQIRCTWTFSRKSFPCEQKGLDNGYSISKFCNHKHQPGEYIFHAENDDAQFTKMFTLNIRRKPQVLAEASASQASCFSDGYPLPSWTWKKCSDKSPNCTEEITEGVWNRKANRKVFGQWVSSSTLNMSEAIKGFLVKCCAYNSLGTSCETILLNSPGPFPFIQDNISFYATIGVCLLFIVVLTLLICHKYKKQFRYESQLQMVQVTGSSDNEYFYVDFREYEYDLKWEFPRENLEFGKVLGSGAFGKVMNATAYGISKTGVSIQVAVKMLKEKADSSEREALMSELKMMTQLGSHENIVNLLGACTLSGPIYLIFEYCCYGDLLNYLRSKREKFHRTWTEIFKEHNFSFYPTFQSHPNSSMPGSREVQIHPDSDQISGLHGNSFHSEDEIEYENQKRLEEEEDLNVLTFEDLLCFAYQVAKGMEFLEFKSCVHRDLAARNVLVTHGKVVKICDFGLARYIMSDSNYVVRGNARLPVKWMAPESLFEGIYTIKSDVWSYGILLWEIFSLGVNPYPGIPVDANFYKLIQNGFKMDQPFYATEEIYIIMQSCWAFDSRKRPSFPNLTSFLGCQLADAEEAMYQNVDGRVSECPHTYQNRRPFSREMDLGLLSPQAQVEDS
# [16] = target: Vascular endothelial growth factor receptor 3 (Homo sapiens) (UniProt P35916); settings: at 0.1 µM
# [17] = target: Vascular endothelial growth factor receptor 3 (Homo sapiens) (UniProt P35916); settings: at 1 µM
# [18] = target: Macrophage colony-stimulating factor 1 receptor (Homo sapiens) (UniProt P07333); settings: at 0.1 µM
# [19] = target: Macrophage colony-stimulating factor 1 receptor (Homo sapiens) (UniProt P07333); settings: at 1 µM
# [20] = target: Tyrosine-protein kinase Fyn (Homo sapiens) (UniProt P06241); settings: at 0.1 µM
# Sequence of Tyrosine-protein kinase Fyn (Homo sapiens) (P06241 2-537 limits assumed): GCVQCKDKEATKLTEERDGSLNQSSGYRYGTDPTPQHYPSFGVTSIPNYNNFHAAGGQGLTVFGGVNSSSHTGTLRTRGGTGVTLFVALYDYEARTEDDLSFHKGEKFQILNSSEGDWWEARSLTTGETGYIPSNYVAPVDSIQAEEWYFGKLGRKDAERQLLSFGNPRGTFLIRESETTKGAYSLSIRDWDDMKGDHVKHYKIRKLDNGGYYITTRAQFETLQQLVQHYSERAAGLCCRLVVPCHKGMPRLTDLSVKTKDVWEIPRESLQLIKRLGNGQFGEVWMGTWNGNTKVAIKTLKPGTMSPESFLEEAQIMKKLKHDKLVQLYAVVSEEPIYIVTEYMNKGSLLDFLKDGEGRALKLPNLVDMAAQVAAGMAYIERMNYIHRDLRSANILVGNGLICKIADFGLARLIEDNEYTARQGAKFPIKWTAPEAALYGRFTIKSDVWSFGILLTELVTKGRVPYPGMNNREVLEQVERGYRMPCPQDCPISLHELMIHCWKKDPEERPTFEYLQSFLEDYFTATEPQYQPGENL
# Sequence of Serine/threonine-protein kinase Nek6 (Homo sapiens) (Q9HC98 whole entry): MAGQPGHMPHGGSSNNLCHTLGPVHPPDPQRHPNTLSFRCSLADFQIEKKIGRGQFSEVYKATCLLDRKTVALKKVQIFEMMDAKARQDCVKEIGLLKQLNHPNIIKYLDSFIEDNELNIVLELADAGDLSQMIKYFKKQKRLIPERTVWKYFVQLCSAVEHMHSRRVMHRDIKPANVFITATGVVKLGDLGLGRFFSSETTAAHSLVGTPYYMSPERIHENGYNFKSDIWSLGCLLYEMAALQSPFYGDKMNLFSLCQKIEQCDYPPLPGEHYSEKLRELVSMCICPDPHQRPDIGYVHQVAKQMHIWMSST
# Sequence of Serine/threonine-protein kinase Nek7 (Homo sapiens) (Q8TDX7 whole entry, looked up): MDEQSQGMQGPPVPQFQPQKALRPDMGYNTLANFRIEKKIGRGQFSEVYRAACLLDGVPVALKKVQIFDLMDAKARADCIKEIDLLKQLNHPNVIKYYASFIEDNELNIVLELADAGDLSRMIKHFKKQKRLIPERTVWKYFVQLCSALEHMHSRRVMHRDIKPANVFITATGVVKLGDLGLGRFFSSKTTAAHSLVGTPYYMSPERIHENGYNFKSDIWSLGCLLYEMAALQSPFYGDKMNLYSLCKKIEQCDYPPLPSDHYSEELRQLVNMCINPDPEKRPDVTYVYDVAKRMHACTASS
# Sequence of Vascular endothelial growth factor receptor 3 (Homo sapiens) (P35916 whole entry): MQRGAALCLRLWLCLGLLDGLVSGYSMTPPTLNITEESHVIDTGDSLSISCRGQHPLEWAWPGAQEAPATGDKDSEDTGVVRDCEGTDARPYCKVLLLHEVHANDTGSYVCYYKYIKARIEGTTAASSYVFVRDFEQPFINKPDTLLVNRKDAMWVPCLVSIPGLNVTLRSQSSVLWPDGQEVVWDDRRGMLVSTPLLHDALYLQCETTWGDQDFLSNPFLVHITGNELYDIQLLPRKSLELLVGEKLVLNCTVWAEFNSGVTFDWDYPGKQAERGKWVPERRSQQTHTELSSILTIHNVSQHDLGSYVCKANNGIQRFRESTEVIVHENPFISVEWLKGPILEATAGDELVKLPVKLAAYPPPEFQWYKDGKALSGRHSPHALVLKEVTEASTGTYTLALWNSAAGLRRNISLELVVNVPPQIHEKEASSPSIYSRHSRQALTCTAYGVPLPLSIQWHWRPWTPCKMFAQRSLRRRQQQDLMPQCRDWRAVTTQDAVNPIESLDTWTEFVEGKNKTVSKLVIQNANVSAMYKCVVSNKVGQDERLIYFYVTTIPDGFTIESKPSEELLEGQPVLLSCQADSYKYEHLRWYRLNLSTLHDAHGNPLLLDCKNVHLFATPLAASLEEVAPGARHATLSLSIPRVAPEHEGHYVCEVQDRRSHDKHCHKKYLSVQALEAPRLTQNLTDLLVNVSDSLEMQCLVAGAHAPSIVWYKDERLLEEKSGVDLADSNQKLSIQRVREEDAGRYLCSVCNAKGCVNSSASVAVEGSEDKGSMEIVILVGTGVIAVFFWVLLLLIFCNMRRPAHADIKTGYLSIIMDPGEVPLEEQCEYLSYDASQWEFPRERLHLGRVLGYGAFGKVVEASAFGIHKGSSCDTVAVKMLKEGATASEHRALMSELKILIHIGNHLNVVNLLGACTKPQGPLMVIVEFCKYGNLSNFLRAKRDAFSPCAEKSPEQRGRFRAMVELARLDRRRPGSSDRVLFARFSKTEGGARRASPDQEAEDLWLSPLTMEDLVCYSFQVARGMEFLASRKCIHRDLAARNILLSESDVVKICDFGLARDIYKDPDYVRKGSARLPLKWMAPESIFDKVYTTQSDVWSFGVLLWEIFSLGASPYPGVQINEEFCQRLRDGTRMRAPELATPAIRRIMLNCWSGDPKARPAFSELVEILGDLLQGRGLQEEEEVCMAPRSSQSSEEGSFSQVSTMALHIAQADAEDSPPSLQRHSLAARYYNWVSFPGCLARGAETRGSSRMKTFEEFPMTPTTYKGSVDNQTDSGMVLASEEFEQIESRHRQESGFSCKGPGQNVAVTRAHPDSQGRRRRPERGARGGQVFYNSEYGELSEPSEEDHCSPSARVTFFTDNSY
# Sequence of Macrophage colony-stimulating factor 1 receptor (Homo sapiens) (P07333 whole entry): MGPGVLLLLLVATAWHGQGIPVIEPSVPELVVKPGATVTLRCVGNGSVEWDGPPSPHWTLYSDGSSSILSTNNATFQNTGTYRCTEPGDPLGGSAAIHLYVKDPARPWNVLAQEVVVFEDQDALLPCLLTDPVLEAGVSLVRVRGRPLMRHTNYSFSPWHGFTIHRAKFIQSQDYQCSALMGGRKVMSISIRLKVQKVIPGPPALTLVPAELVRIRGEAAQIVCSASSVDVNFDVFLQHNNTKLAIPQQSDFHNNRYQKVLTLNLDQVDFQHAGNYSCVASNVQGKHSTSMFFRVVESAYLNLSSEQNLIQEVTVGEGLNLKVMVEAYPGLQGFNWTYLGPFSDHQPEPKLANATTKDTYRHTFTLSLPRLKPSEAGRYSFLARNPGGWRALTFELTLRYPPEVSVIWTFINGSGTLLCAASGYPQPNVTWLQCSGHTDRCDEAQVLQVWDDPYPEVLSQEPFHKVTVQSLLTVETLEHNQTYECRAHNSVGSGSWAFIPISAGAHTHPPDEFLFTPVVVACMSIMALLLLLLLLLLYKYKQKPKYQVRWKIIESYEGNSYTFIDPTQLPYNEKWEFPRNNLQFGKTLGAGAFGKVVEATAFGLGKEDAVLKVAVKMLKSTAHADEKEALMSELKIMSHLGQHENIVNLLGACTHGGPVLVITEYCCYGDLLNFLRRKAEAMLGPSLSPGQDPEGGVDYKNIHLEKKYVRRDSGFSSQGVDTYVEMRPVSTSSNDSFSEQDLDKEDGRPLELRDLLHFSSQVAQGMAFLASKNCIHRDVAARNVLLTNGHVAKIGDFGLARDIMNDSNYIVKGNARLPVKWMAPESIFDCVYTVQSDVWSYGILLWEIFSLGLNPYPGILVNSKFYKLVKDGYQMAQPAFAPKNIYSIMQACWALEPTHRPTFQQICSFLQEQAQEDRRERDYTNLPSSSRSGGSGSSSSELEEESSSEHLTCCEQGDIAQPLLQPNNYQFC
# Sequence of Serine/threonine-protein kinase PLK1 (Homo sapiens) (P53350 whole entry): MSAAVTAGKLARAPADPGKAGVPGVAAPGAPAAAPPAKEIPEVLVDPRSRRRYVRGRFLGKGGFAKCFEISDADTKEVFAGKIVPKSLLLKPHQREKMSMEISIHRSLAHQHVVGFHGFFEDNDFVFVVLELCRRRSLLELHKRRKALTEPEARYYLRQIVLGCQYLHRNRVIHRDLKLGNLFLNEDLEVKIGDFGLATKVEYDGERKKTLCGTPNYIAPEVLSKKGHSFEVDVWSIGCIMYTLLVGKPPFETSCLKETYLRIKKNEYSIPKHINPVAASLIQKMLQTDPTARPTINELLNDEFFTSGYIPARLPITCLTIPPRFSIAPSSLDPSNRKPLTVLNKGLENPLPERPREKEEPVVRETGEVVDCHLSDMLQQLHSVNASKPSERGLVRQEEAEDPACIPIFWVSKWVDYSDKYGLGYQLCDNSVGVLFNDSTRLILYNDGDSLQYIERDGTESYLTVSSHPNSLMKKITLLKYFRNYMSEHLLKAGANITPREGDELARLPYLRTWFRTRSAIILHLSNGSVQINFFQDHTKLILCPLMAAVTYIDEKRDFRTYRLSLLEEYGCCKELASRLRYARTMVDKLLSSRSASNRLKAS
compound,measurement,setting,value
CN(C)C(=O)O[C@H]1CN[C@H](C#Cc2cc3ncnc(Nc4ccc(OCc5cccc(F)c5)c(Cl)c4)c3s2)C1,inhibition,[1],4.15%
same,inhibition,[2],1.2%
same,inhibition,[3],3.73%
same,inhibition,[4],4.44%
same,inhibition,[5],5.04%
same,inhibition,[6],1.81%
same,inhibition,[7],-0.96%
same,inhibition,[8],3.6%
same,inhibition,[9],2.54%
same,inhibition,[10],7.4%
same,inhibition,[11],-1.84%
same,inhibition,[12],2.9%
same,inhibition,[13],2.92%
same,inhibition,[14],4.75%
same,inhibition,[15],4.09%
same,inhibition,[16],2.38%
same,inhibition,[17],1.19%
same,inhibition,[18],10.5%
same,inhibition,[19],3.36%
same,inhibition,[20],-0.77%
